PubChem BioAssay AID488969 (Vanderbilt High Throughput Screening Facility, 2010)
The full ranking holds about 110,000 compounds; the median of “z-score” is about -0.1, and the highest 2% start at about 2. The list comes from a sample in which the highest values are over-represented; it also holds similar structures and randomly drawn compounds. Activity calls are given as the source filed them.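 Rule for the calls: active = z-score in the third read window above 3 or below -3; inactive = the rest.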

Target: Metabotropic glutamate receptor 8 (Rattus norvegicus) (UniProt P70579)
Assay: mGluR8 Gi/Go-coupled signaling modulation – cell-based, rat, thallium flux, HTS, primary screen (AID 488969)
Conditions: HEK293 rat mGluR8, GIRK (G protein-gated inwardly rectifying potassium channel) thallium flux, FluoZin2; at 10 µM; stronger effect = higher value; submaximal glutamate (EC20) added with thallium

Metabotropic glutamate receptor 8 (Rattus norvegicus), sequence (P70579 whole entry, looked up): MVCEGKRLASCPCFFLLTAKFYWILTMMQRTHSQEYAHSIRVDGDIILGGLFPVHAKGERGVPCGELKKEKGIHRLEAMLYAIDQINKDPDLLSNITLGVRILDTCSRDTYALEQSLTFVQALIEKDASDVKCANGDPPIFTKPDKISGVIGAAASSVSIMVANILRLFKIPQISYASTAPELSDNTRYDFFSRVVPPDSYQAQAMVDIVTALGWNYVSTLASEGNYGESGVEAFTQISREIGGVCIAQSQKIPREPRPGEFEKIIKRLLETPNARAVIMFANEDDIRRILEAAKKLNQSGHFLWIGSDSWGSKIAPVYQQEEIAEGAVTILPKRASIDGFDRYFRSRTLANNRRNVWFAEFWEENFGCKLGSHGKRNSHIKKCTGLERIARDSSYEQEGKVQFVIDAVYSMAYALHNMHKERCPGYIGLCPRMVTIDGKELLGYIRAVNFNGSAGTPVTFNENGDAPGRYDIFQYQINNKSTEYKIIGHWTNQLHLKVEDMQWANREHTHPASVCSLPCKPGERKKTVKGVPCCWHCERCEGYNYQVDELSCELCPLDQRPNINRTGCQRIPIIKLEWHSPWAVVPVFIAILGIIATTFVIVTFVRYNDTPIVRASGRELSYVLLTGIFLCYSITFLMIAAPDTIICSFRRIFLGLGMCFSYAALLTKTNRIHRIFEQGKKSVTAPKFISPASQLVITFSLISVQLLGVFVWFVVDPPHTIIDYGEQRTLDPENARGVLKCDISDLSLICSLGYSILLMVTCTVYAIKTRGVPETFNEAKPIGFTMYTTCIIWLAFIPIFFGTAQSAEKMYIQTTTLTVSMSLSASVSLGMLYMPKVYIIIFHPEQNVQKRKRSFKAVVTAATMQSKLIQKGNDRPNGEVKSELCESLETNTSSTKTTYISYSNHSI

SMILES	z-score
Cc1cc(NC(=O)CSc2nc3ccccc3n2CC(=O)N2CCCCC2)no1	0.0584
CCOc1ccc(OCCSc2nc3ccccc3[nH]2)cc1	3.67 (active)
CCc1c(-c2n[nH]c(=S)n2Cc2ccccc2)csc1C	2.88
Cc1cc(F)ccc1NCC(=O)Nc1ccccc1Br	1.92
COc1ccc(-n2cnc3cc(NC(=O)c4ccco4)ccc32)cc1	-1.7
O=C(Nc1ccc2ccccc2c1)C(c1ccccc1)C1CCCC1 (centres undefined)	0.0599
O=C1C=C(NCc2ccco2)CCC1	2
Fc1ccc(C2NC(=S)NC3=C2N2CCC3CC2)cc1 (centres undefined)	-0.0689
COc1ccc(CNC(=S)Nc2ccc(OC)cc2)cc1	0.711
NC1=NC2(CCCCC2)N(c2cccc(Cl)c2)C(N)=N1	0.453
Cc1ccc(S(=O)(=O)CC(=O)c2ccc(C)c([N+](=O)[O-])c2)cc1	-0.799
COC(=O)c1ccc2c(=O)n(Cc3ccco3)c(SCC(=O)Nc3ccc(C)c(Cl)c3)nc2c1	0.24
O=C(Nc1ccon1)c1ccc(Br)o1	-0.216
Cc1cc(C)nc(SCC(=O)Nc2nc(-c3ccccc3)c(-c3ccccc3)o2)n1	-0.522
Cc1cc(C)c(NC(=O)C2CCCN2C(=O)NC2CCCCC2)c(C)c1 (centres undefined)	1.35
CCOC(=O)c1sc(/N=C/c2c(C)[nH]n(-c3ccccc3)c2=O)c(C#N)c1C	-0.156
O=C(Cc1c(F)cccc1Cl)c1ccc(O)cc1O	0.0496
CCc1cc(-c2n[nH]c(=S)n2C(C)c2ccccc2)cs1 (centres undefined)	2.55
NNc1nnc(-c2ccccc2)c(-c2ccccc2)n1	-0.209
Cc1ccccc1-c1nn[nH]n1	-0.33
Cc1ccc2c(c1)c1c(n2CC(O)CN2C(=O)CNC2=O)C(=O)CCC1 (centres undefined)	0.0317
CNc1ccc(Br)cc(C(=O)/C=C/c2ccc(OC)cc2)c1=O	0.019
CCOc1c(OC(C)=O)ccc(/C=C/c2ccc3cccc(OC(C)=O)c3n2)c1[N+](=O)[O-]	-0.227

SMILES	z-score
COc1ccc2c(c1)c1nc3ccccc3nc1n2Cc1ccc(OC(C)C)c(OC)c1	-0.644
COc1ccc(OCc2nc(N)nc(Nc3ccccc3)n2)cc1	5.72 (active)
Cc1ccc(C(=O)NC(=S)/C=C2\N(C)c3ccccc3C2(C)C)cc1	2.66
Cc1cccc(NC(=S)NC(=O)c2cc(-c3ccccc3)nc3ccccc23)c1	5.14 (active)
COc1ccc(OCCn2nnc(-c3ccc(Cl)cc3)n2)cc1	0.195
CC(=O)c1c(C)[nH]c(C(=O)COc2cc(C)cc(C)c2)c1C	4 (active)
Cc1ccc(CSc2nc3ncccc3[nH]2)cc1	1.17
C#CCn1c(S(=O)(=O)Cc2ccc(C)cc2)nc(-c2ccccc2)c1-c1ccccc1	-0.259
CC(=O)c1c(C)[nH]c(C(=O)OCC(=O)Nc2cccc(S(=O)(=O)N3CCCC3)c2)c1C	0.16
CCOC(=O)Cc1csc(NC(=O)CC)n1	1.77
O=C(NCC(=O)N(Cc1cccs1)C(C(=O)NC1CCCCC1)c1ccco1)c1cccs1 (centres undefined)	-0.518
CCc1ccc(-c2cc(C(=O)NN3CCOCC3)c3ccccc3n2)cc1	-0.195
CCOCC(=O)Nc1cc([N+](=O)[O-])ccc1C	-0.688
COc1ccc(OCC(=O)NNC(=O)c2cccs2)cc1	0.919
COCCn1c(CN(C)Cc2ccccc2)nc2c1c(=O)n(C)c(=O)n2C	-0.377
O=S1(=O)C[C@@H](O)[C@@H](Nc2ccc(Cl)cc2)C1	-0.343
COc1ccc(N(CC(=O)NCc2ccco2)S(C)(=O)=O)cc1Cl	-0.0738
CCC(C)NC(=O)CN1C(=O)CC(C)(C)S(=O)(=O)c2ccccc21 (centres undefined)	4.26 (active)
C=CCOc1cccc(C2/C(=C(/O)c3ccccc3)C(=O)C(=O)N2CCN2CCOCC2)c1 (centres undefined)	-0.193
CN1CCN(Cc2cccc(Oc3ccccc3)c2)CC1	0.0807
Cc1ccc2[nH]c(=O)c(CN(CCO)C(=O)N(C)C)cc2c1	-0.0536
COc1ccc(C(=O)C2CCN(C(=O)c3ccc(C)cc3)CC2)cc1	-0.285
CCCCCCCCCOC(=O)C[n+]1csc(CCO)c1C	0.0302

SMILES	z-score
CCc1ccc(-c2nn(-c3ccccc3)cc2C2SCC(=O)N2Cc2ccco2)cc1 (centres undefined)	-0.102
Cc1ccc(NS(=O)(=O)c2ccc3c(c2)C(=O)c2ccccc2C3=O)c(C)c1	-0.0521
CCCn1c(O)c(N=NC(=O)c2ccco2)c2ccccc21	3.17 (active)
Cc1ccc2cc(C3CC(c4ccco4)=NN3S(=O)(=O)c3ccccc3)c(Cl)nc2c1 (centres undefined)	0.136
O=C(NC(=S)Nc1ccccc1)c1csnn1	12.4 (active)
CC(C)(Oc1ccc(Cl)cc1)C(=O)NCc1ccncc1	0.181
COC(=O)CSC1=C(C#N)C(=O)NC(c2ccccc2)S1 (centres undefined)	-0.603
COC(=O)c1cc(OC)c(OC)cc1NC(=O)Nc1ccc(OC)cc1	-0.0386
CCc1cc(C(=O)NCCN(C)C)cs1	0.168
Fc1cccc2sc(Nc3nc4ccccc4s3)nc12	2.21
COc1ccccc1NS(=O)(=O)c1ccc(C)c(NC(=O)c2ccc(S(=O)(=O)N3CCCCCC3)cc2)c1	-0.106
CN(C(=O)c1ccc(C(=O)N(C)C2CCCCC2)cc1)C1CCCCC1	0.244
COc1ccc2nc(NC3=NC(C(=O)Nc4ccc(C)cc4)CC(=O)N3)nc(C)c2c1 (centres undefined)	-0.114
Cc1cc(C)c(S(=O)(=O)c2ccccc2)c(OC(=O)c2c(Cl)cccc2Cl)n1	-0.286
CCC(CC)c1nnc(NC(=O)Oc2ccccc2)s1	-0.366
CCOC(=O)CN1C(=O)C(C)(C)Oc2ccc(C(=O)Nc3ccccc3OC)cc21	2.42
O=c1oc(-c2ccc(Br)o2)nc2ccccc12	5.63 (active)
O=C(Nc1nnc(-c2ccc3c(c2)CCCC3)o1)c1ccccc1Cl	5.26 (active)
CCN(CC)c1ccc2cc(C(N)=O)c(=O)oc2c1	-0.0435
COc1ccc(NC2=CC(c3ccc(OC)c(OC)c3)N(c3ccc(OC)cc3)C2=O)cc1 (centres undefined)	-0.044
COc1ccc(NC(=O)COC(=O)C2CCCCC2)c([N+](=O)[O-])c1	0.159
Oc1ccccc1N1CCN(c2ncccn2)CC1	0.0492
CN1CCN(S(=O)(=O)c2ccc(Br)s2)CC1	-0.0381

SMILES	z-score
c1ccc(N(c2ccccc2)c2nc(-n3ccnc3)nc(-n3ccnc3)n2)cc1	-0.953
COC(=O)c1cc(O)c(OCc2ccccc2)c(O)c1	-0.276
CCCCNc1c2c3c(cccc3n(C)c1=O)C(=O)c1ccccc1-2	16.2 (active)
CCOC(=O)c1c(C)[nH]c(C(=O)COC(=O)c2ccccc2NC(=O)c2ccco2)c1C	-0.00749
C=CCNCCCOc1ccc(C)cc1Br	0.425
CC(C)NS(=O)(=O)c1cccc2nsnc12	-0.236
COc1cc(NC(=O)CS(=O)(=O)c2ccccc2)cc(OC)c1OC	1.2
CC(C)n1c2ccccc2c2cc([N+](=O)[O-])ccc21	-0.11
CCCC(=O)Nc1ccc(NC(=O)c2cccc(OC)c2)nc1	2.18
O=C(N=Nc1c(O)n(Cc2ccccc2)c2ccccc12)c1ccc(O)cc1	-0.143
Fc1ccc(NC(=S)N/N=C/c2ccc(F)c(F)c2)c(F)c1	13 (active)
CC(NC(=O)COc1ccc(/C=N/NC(=O)C(=O)Nc2ccccc2Br)cc1)c1ccccc1 (centres undefined)	0.00853
CCc1nnc(NC(=O)CSc2nnc(-c3cccnc3)n2CCc2ccccc2)s1	0.167
CC(NC(=O)c1ccc(F)cc1)c1nc2ccccc2n1Cc1ccccc1F (centres undefined)	-0.254
O=C(/C=C/c1ccc(F)cc1)c1ccccc1Br	-0.272
CCC(c1nnnn1Cc1ccc(OC)cc1)N(CCCO)Cc1cc2cc3c(cc2[nH]c1=O)OCO3 (centres undefined)	5.57 (active)
O=C(CCC1CCCC1)NC1CCCCC1	-0.0138
CCN(CC)CCNC(=O)c1ccc(NC(=O)c2ccc(Cl)c(S(=O)(=O)Nc3ccccc3OC)c2)cc1	2.14
O=C(c1cc2nc(-c3ccco3)cc(C(F)(F)F)n2n1)N1CCN(Cc2ccccc2)CC1	-0.1
O=C1OC2(CCCCC2)OC(=O)C1=CNc1nc2ccccc2s1	8.02 (active)
Cc1ccccc1C(=O)NC(=S)Nc1ccc(Oc2ccc(Cl)cc2)cc1	2.74
CCNC(=S)N1CCN(c2ccc([N+](=O)[O-])cc2)CC1	0.99
COC(=O)c1ccccc1Oc1nc(Cl)cc(OC)n1	-0.22

SMILES	z-score
c1cncc(-c2nnc(-c3ccco3)o2)c1	-0.101
O=C(NC(=S)Nc1ccc(N2CCOCC2)cc1)c1ccc(Cl)cc1	0.272
CCOC(=O)/C(=C\Nc1ccc(OC(F)(F)F)cc1)Sc1ncc(C(F)(F)F)cc1Cl	-0.436
O=C(CN1CCOCCOCCOCC1)Nc1ccccc1	0.274
COc1ccccc1NC(=S)N/N=C/c1cccc(C)c1	0.651
COC(=O)NC(=S)Nc1ccc(Oc2ccc(Cl)cc2Cl)c(Cl)c1	3.69 (active)
Cc1cc(NC(=O)c2ccc(COc3ccc(Cl)c(C)c3)o2)no1	-0.225
CCCSc1nn2c(=O)c3ccccc3nc2s1	-0.252
CCN(CC(O)COc1ccc(OCC(O)CN(CC)C2CCCCC2)cc1)C1CCCCC1 (centres undefined)	2.32
COc1ccc2c(c1)CC/C(=C\c1ccc(OC)c(Cn3cccn3)c1)C2=O	-0.628
CCCOC(=O)NC(CC)COC(=O)Nc1cc(C)ccc1C (centres undefined)	-0.0367
O=C(NN=C1C2CC3CC(C2)CC1C3)c1cc(Cl)ccc1O	0.0729
CC(=C/C(=O)O)/C=C/c1cccs1	-0.429
CCCCn1c(=N)n(CC(=O)c2ccco2)c2ccccc21	-0.268
COc1ccccc1-c1noc(CCC(=O)Nc2cccc(C)c2)n1	-0.323
O=C(NCc1ccco1)C(Cc1ccccc1)NS(=O)(=O)c1cccc2nsnc12 (centres undefined)	-0.0409
COc1cccc(C(=O)NC(C)c2ccc(Br)cc2)c1 (centres undefined)	-0.143
O=C(COC(=O)c1cccnc1)Nc1ccccc1	0.274
O=C(Nc1ccc2c(c1)OCO2)N1CCOCC1	0.476
O=C(NC(=S)Nc1ccc(N2CCOCC2)cc1)c1cccc([N+](=O)[O-])c1	0.169
Cc1ccc(-n2c(SCC(=O)N3CC(=O)Nc4ccccc43)nc3ccccc3c2=O)cc1	-0.279
N=c1oc2ccc3ccccc3c2cc1-c1nc(-c2ccccc2)cs1	3.16 (active)
